We go through 37 molecules from PubChem BioAssay AID492948 (National Center for Advancing Translational Sciences (NCATS), 2010).

Inconclusive results are not listed. Active and inactive are the calls of the source. The call rests on the fitted dose curve; in most records, active means well fitted activation curve with a large enough effect; inconclusive means small, poorly fitted or top-dose-only effect; inactive means no such curve, though single readings can be large or run the other way.
Potency means the concentration at half of the fitted maximal effect.

The nature of the test: qHTS Assay for Agonists of the Relaxin Receptor RXFP1: V1B Hit Validation.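 Further: counter-screen in HEK293 cells expressing V1B rather than RXFP1 for selectivity; nearly all actives have a fitted effect of over 65% in size.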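 On activation: cAMP accumulation with PDE4 inhibitor Ro 20-1724 present during compound exposure; 0% = buffer alone basal and 100% = 29 nM porcine relaxin.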 The conditions noted are these: HEK293 V1B cells, cAMP TR-FRET, 30 min; series mostly up to 115 µM; activation: at the top concentration. A digest of the protocol:
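HEK293 cells (2000/well) were exposed to compounds for 30 min at 37C with PDE4 inhibitor Ro 20174. cAMP was read by TR-FRET after lysis, normalized to buffer and 29 nM porcine relaxin, and EC50 was fitted by Hill equation.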
(In general: Quantitative high-throughput screening tests each substance at several concentrations.)
With `CCOC(=O)c1cc2c(=O)n3ccccc3nc2n(Cc2ccco2)c1=NC(=O)c1ccccc1OCC`, the Potency was 38.9 µM (active).
For the molecule `CC1(C)Cc2c(sc3c2c2ncnn2c2nnc(SCC(=O)NCc4ccco4)n32)CO1`, the Potency was 6.91 µM (active).
`O=C(O)CCNc1ccc(NCCC(=O)O)c2c1C(=O)c1ccccc1C2=O`: the “activation” value was 1.09% (inactive).
As for `Cn1c(=O)c2sccc2n2c(CCCC(=O)NCc3cccnc3)nnc12`, the Potency was 19.4 µM (active).
On the same count and under the same terms, for `Cc1cc(Br)c2nc3c(c(C(=O)O)c2c1)CCCCC3` the value was 1.54 µM (active).
In the case of `O=C(Nc1ccccc1C(=O)NCc1ccccc1)c1ccco1`, the “activation” value is -0.271% [at 127 µM] (inactive).
On the same count and under the same terms, the value for `COC(=O)c1c(N2C(=O)CC(Sc3ncccc3C(=O)O)C2=O)sc(C)c1C` (configuration not stated) was -11.8% (inactive).
For `Cc1cc(C(=O)COC(=O)Cn2cnc3c2c(=O)n(C)c(=O)n3C)c(C)n1C`, the Potency is 13.8 µM (active).
For `O=C(Nc1ccccc1C(=O)NCc1ccco1)c1ccccc1`, the “activation” value is 5.63% [at 127 µM] (inactive).
For the molecule `Cc1cc(C)c(C(=O)CSc2n[nH]c(=O)n2C2CC2)cc1C`, the “activation” value is -2.45% (inactive).
On to `CCc1ccc2n(-c3ccc(OC)cc3)c([S-])c(C(=O)Nc3cc(C)cc(C)c3)[n+]2c1`, for which the Potency is 30.8 µM (active).
Same read-out and setting: the value for `Cc1nc2scc(C)n2c(=O)c1S(=O)(=O)N1CCN(c2ccccn2)CC1` was 30.9 µM (active).
Same read-out and setting: the value for `O=C(O)CCSc1ccc2ccccc2n1` was 6.15 µM (active).
Consider `COC(=O)[C@@H]1C[C@@]2(O)[C@H](O)[C@H](O)[C@H](O)C[C@H]2N1Cc1cc(F)ccc1F`, for which the “activation” value was 3.86% (inactive).
Still for that read-out and setting: the value for `Cc1cccc(C(=O)Nc2ccccc2C(=O)NCc2ccco2)c1` was -0.448% [at 127 µM] (inactive); that for `NC(=O)c1ccccc1NC(=O)CC12CC3CC(CC(C3)C1)C2` was 1.11% [at 127 µM] (inactive).
Consider `C[C@H](Cc1ccccc1)Nc1ncnc2c1ncn2[C@@H]1O[C@H](CO)[C@@H](O)[C@H]1O`, for which the Potency was 21.9 µM (active).
Turning to `CC(C)c1ccccc1NC(=O)c1ccccc1NC(=O)C1CCCCC1`, the “activation” value was 8.65% [at 127 µM] (inactive).
On to `CCc1cc2cc3c(cc2nc1SCC(=O)Nc1nccs1)OCO3`, for which the Potency was 19.4 µM (active).
Still for that read-out and setting: the value for `CCOC(=O)C1CCN(C(=O)c2cc3c(=O)n4ccccc4nc3s2)CC1` was 43.6 µM (active); that for `CCC(Sc1ccc2nnc(-c3cccnc3)n2n1)C(=O)OC` (configuration not stated) was 19.4 µM (active); that for `CC(=O)c1sc(NC(=O)C(C)C)nc1C` was 17.3 µM (active).
On to `CC(C)C(=O)Nc1ccc(Nc2ccccc2)cc1`, for which the “activation” value is -2.7% (inactive).
For the molecule `COc1ccc(OC)c(CNC(=O)C2CCN(C(=O)N(C)C)CC2)c1`, the “activation” value is -3.57% (inactive).
For `O=C(O)c1ccc(N2C(=O)c3cccc4cccc(c34)C2=O)cc1`, the Potency was 74.9 µM (active).
With `C=CCNc1ncnc2c1ncn2C1OC(CO)C(O)C1O` (configuration not stated), the “activation” value was -32.1% (inactive).
Still for that read-out and setting: for `Cc1cccc(-c2nnc(SCC(=O)NC3CC3)n2C)c1` the value was -32.2% (inactive).
Take `CC(C)Oc1ccc(S(=O)(=O)N2CCOCC2)cc1NC(=O)c1cc([N+](=O)[O-])ccc1N1CCOCC1`: the Potency was 37.5 µM (active).
As to `COc1ccc(/C=C2/SC(=O)N(CCC(=O)Nc3ccc(C)cc3)C2=O)cc1OC`, the “activation” value is -74% (inactive).
Still for that read-out and setting: the value for `O=C(Nc1ccccc1C(=O)NCCc1ccccc1)c1ccco1` was 3.59% [at 127 µM] (inactive).
As to `Cn1c(=O)c2sccc2n2c(CCCC(=O)NCc3ccco3)nnc12`, the Potency was 34.6 µM (active).
On the same count and under the same terms, the value for `O=c1c2ccccc2cnn1Cc1n[nH]c(=S)n1-c1ccc(F)c(Cl)c1` was 21.9 µM (active); that for `COc1ccc(NC(=O)CCCc2nnc3n(C)c(=O)c4sccc4n23)cc1` was 43.6 µM (active).
Same read-out and setting: the value for `Cc1ccc(-n2nnc3c(=O)n(CC(=O)NCC4CCCO4)cnc32)cc1` (configuration not stated) was 24.5 µM (active); that for `COc1ccc(Cl)cc1-c1n[nH]c(=S)o1` was 4.35 µM (active).
For `Cn1c(N)c(C(=O)CSc2nnc(NC3CCCCC3)s2)c(=O)n(C)c1=O`, the “activation” value was -26.8% (inactive).
For `Cc1ccccc1NC(=O)c1ccccc1NC(=O)c1ccco1`, the “activation” value is 9.6% [at 127 µM] (inactive).
